Shown are actives, neighbours in structure and some others; about 8% of the full set was active somewhere.
Lassa entry inh: inhibitors of Lassa virus binding or cell entry | AID 540256 | 1.2% of 300,000 active | Lassa virus pseudotype entry inhibition, cell reporter | Potency, µM (doses to about 37.9 µM), inactives show top-dose activity change, negative = inhibition, hits mostly inhibitors; calls by dose curve; tested in HEK293 cells; note: potency is the fitted concentration of half-maximal effect; % is set by controls: 0 for no effect and ±100 for the full control effect; nearly all actives have a fitted effect of over 50% in size
HCV inhibitor: HCV inhibition; Huh7.5.1 HCVcc-Cre infection, luciferase reporter, 44 h; Potency, µM (highest dose often 41.8 µM), inactives show top-dose activity change, negative = inhibition, usual class: inhibitors; 3.4% of 340,000 active; AID 651820; active = well fitted inhibition curve with a large enough effect; inconclusive = small, poorly fitted or top-dose-only effect, or another doubt; inactive = no such curve, though single readings can be large or run the other way; note: potency is the fitted concentration of half-maximal effect; % is set by controls: 0 for no effect and ±100 for the full control effect
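Seed cells (1,000/well) for 4 h; treat with compound and infect with HCVcc-Cre, moi about 0.5. Incubate 44 h, then detect luciferase activity.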
MARV entry inh: blocks Marburg virus binding to or entry into cells; Marburg virus pseudotyped entry inhibition, cell reporter; Potency, µM (top dose mostly 37.8 µM), without a hit: top-dose activity change, negative = inhibition, usual class: inhibitors; 1.8% of 300,000 active; AID 540276; calls by dose curve; tested in HEK293 cells; note: potency is the fitted concentration of half-maximal effect; % is set by controls: 0 for no effect and ±100 for the full control effect
FMDV antiviral: blocks foot and mouth disease virus. FMDV antiviral cell-based qHTS. Potency, µM (highest dose often 57.9 µM), for the others: top-dose activity change, negative = inhibition, most hits filed as inhibitors. 1.2% of 410,000 active; calls by dose curve; tested in HEK293T cells; note: read-out not given here; potency is the fitted concentration of half-maximal effect; % is set by controls: 0 for no effect and ±100 for the full control effect; nearly all actives have a fitted effect of over 45% in size
SARS PLP yeast: blocks SARS-CoV papain-like protease in a yeast assay; S. cerevisiae expressing SARS-CoV PLpro, growth rescue; Potency, µM (top dose mostly 32.9 µM), for the others: at the top dose activity, positive = growth rescue, hits mostly activators; 0.19% of 330,000 active; AID 485353; calls by dose curve; note: potency is the fitted concentration of half-maximal effect; 0% is about no effect; nearly all actives have a fitted effect of over 55% in size
HCMV inh: human cytomegalovirus inhibition | HFF cells, HCMV-luciferase reporter, 72 h; active compounds read low | activity change, negative = inhibition, % at 57.5 µM | 4.5% of 410,000 active; in the data active = activity change below about -60%; inconclusive = no clear call, values can overlap the other calls; inactive = above about -39%; note: % is set by controls: 0 for no effect and ±100 for the full control effect
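Two compound doses tested in HFFs infected with HCMV-luciferase, MOI 1 PFU/cell, 72 h at 37C. Lysate luminescence read with OneGlo; data normalized against buffer-only and 10uM Salinomycin inhibitor controls.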
* marks the source's active call; other numbers are inactive results; [ ] = dose if it differs, or a comment.

Results for O=C(CNC(=O)c1ccccc1O)N/N=C/c1cc(Br)ccc1OC(=O)/C=C/c1ccco1 ?
Lassa entry inh: 5.62µM*; HCV inhibitor: inconclusive; MARV entry inh: inconclusive; FMDV antiviral: -29.7%; SARS PLP yeast: 31.6%; HCMV inh: -74.0*

What do the screens show for `COc1cccc2c1-c1c(O)cccc1C2=O`?
HCV inhibitor: 1.0%; FMDV antiviral: -8.7%; SARS PLP yeast: -2.3%; HCMV inh: -2.9

Results for Cc1cnc(C(=O)OCC(=O)c2ccc(-c3ccccc3)cc2)cn1 ?
HCV inhibitor: -3.4%; FMDV antiviral: -9.1%; SARS PLP yeast: 5.3%; HCMV inh: inconclusive

How did COc1ccc2sc(-c3ccc(SC)cc3)c(-c3ccc(O)cc3)c2c1 do in these assays?
HCV inhibitor: 12.6µM*; FMDV antiviral: -24.7%; SARS PLP yeast: 2.8%; HCMV inh: -6.7

Results for CCN1CCN(c2cc(C)c3cc(NC(=O)/C=C/c4ccc(OCCC(C)C)cc4)ccc3n2)CC1 ?
Lassa entry inh: 25.7%[46.1 µM]; MARV entry inh: 0.2%[46.1 µM]; FMDV antiviral: inconclusive; HCMV inh: -78.6*

Results for Fc1ccccc1N1CCN(c2ncnc3[nH]ncc23)CC1 ?
Lassa entry inh: 10µM*; HCV inhibitor: 15.8µM*; MARV entry inh: 5.01µM*; FMDV antiviral: inconclusive; SARS PLP yeast: -1.0%; HCMV inh: inconclusive

Results for O=C(Nc1ccc(Cl)cc1Cl)c1cccc(N2C(=O)C=CC2=O)c1 ?
HCV inhibitor: -8.2%; MARV entry inh: 2.5%; FMDV antiviral: -29.4%; SARS PLP yeast: -18.6%; HCMV inh: -72.7*

What do the screens show for `Cc1cccc(NC(=O)Cn2cc(C(=O)c3ccccc3)c3ccccc32)c1C`?
Lassa entry inh: 0.4%[46.1 µM]; MARV entry inh: inconclusive; FMDV antiviral: inconclusive; HCMV inh: -66.6*

How did Cc1cccc(OCC(=O)Nc2ccc3nc(Nc4cccc(Cl)c4)cc(C)c3c2)c1 do in these assays?
Lassa entry inh: -17.7%[46.1 µM]; FMDV antiviral: -2.2%; HCMV inh: -63.3*

What do the screens show for `CC(=O)c1c(C)[nH]c(C(=O)OCc2ccc([N+](=O)[O-])cc2)c1C`?
Lassa entry inh: 2.4%[46.1 µM]; HCV inhibitor: 5.62µM*; MARV entry inh: -4.1%[46.1 µM]; FMDV antiviral: 7.9%; SARS PLP yeast: 1.4%; HCMV inh: -15.0

How did COc1cccc(-c2sc3ccc(OC)cc3c2-c2ccc(C(N)=O)cc2)c1 do in these assays?
HCV inhibitor: 2.51µM*; FMDV antiviral: -24.6%; SARS PLP yeast: -0.1%; HCMV inh: 7.3

What do the screens show for `Cc1ccc(C#N)c(SCc2ccccc2F)n1`?
Lassa entry inh: 18.2%; HCV inhibitor: 3.8%; MARV entry inh: 0.1%[46.1 µM]; FMDV antiviral: 7.8%; SARS PLP yeast: -0.6%; HCMV inh: inconclusive

Results for CCC1CN(CC(=O)NC(C)c2cn(C)nc2C)Cc2cc(OC)ccc2O1 (stereo not given) ?
FMDV antiviral: -8.4%

What do the screens show for `COc1ccc(N(C)S(=O)(=O)c2cccc(C(=O)Nc3ccc(OC)nc3)c2)cc1`?
Lassa entry inh: -26.8%; HCV inhibitor: inconclusive; MARV entry inh: -22.1%; SARS PLP yeast: 2.1%; HCMV inh: -67.6*

What do the screens show for `O=C(c1cccc([N+](=O)[O-])c1)N1CCN(c2n[nH]c(=O)[nH]c2=O)CC1`?
Lassa entry inh: 6.5%; HCV inhibitor: 2.5%; MARV entry inh: 3.5%[46.1 µM]; FMDV antiviral: -5.8%; SARS PLP yeast: -1.1%; HCMV inh: -19.8

What do the screens show for `COc1ccc2c(c1)[C@@]13CCCC[C@H]1[C@@H](C2)NCC3`?
Lassa entry inh: inconclusive; MARV entry inh: 18.3µM*

What do the screens show for `COc1cc2cnc(-c3ccsc3)c(-c3ccc(F)cc3)c2cc1OC`?
HCV inhibitor: 6.31µM*; FMDV antiviral: inconclusive; SARS PLP yeast: -5.6%; HCMV inh: 13.7

Results for Cc1ccc(C(=O)NCCSC2CCCCC2)cc1S(=O)(=O)Nc1ccccc1 ?
Lassa entry inh: inconclusive; HCV inhibitor: inconclusive; MARV entry inh: inconclusive; SARS PLP yeast: 5.1%; HCMV inh: -75.2*

How did O=C(Cc1ccc(Br)cc1)Nc1cccc(-c2cn3c(n2)SCC3)c1 do in these assays?
Lassa entry inh: inconclusive; HCV inhibitor: inconclusive; MARV entry inh: inconclusive; FMDV antiviral: inconclusive; SARS PLP yeast: -2.1%; HCMV inh: -71.4*

What do the screens show for `CCCS(=O)(=O)c1ncc(Cl)c(C(=O)Nc2c(C(=O)c3ccccc3)oc3ccccc23)n1`?
Lassa entry inh: 11.9%[46.1 µM]; MARV entry inh: -5.6%[46.1 µM]; FMDV antiviral: inconclusive; HCMV inh: 27.7

Results for c1ccc(Cc2nc3ccccc3[nH]2)cc1 ?
HCV inhibitor: 14.6%; FMDV antiviral: 1.5%; SARS PLP yeast: 9.2%; HCMV inh: -18.3

How did CCOc1ccc(-c2nnc(Nc3ccc(OC)c(C(=O)N4CCCCC4)c3)c3ccccc23)cc1 do in these assays?
HCV inhibitor: 14.1µM*; MARV entry inh: 3.0%; FMDV antiviral: -10.7%; SARS PLP yeast: -16.9%; HCMV inh: -23.4

Results for C[C@@H]1O[C@@H](O[C@H]2C[C@@H](O)[C@]3(CO)[C@@H]4C(CC[C@]3(O)C2)[C@@]2(O)CC[C@H]([C@@H]3COC(=O)C3)[C@@]2(C)C[C@H]4O)[C@H](O)[C@H](O)[C@H]1O (stereo not given in full) ?
Lassa entry inh: 2.31µM*; MARV entry inh: 0.82µM*

Results for CN1CCN(CC(O)COC(c2ccccc2)c2ccccc2)CC1 (stereo not given) ?
Lassa entry inh: -11.4%; HCV inhibitor: 15.8µM*; MARV entry inh: inconclusive; FMDV antiviral: -5.2%; SARS PLP yeast: 0.3%; HCMV inh: inconclusive

How did CCOC(=O)C1CCN(C(=O)COc2ccc(N(C)S(=O)(=O)c3ccc(C)cc3)cc2)CC1 do in these assays?
Lassa entry inh: 0.3%; HCV inhibitor: -9.6%; MARV entry inh: -3.5%[14.2 µM]; FMDV antiviral: -19.6%; SARS PLP yeast: 0.6%; HCMV inh: -102.4*

What do the screens show for `O=C(Cn1c2[n+](c3ccc(C(F)(F)F)cc31)CCCCC2)c1cccc([N+](=O)[O-])c1`?
HCV inhibitor: -16.4%; FMDV antiviral: 1.2%; SARS PLP yeast: -2.7%; HCMV inh: 1.9

What do the screens show for `O=C(Nc1cccc(O)c1)c1cc(-c2ccc3c(c2)OCO3)on1`?
Lassa entry inh: inconclusive; HCV inhibitor: 7.1%; MARV entry inh: inconclusive; FMDV antiviral: 11.2µM*; SARS PLP yeast: -5.3%; HCMV inh: 41.2
